Results on 40 molecules are retold here after PubChem BioAssay (Tox21).

Records with an inconclusive call do not appear. A number with no mark means an inactive call. The source made the active and inactive calls. Calls follow the shape of the dose curve; as a rule, active = well fitted cell-killing curve with a large enough effect in the repeat runs; inconclusive = weak or mixed curves, or effect the other way; inactive = flat fitted curve, though single readings scatter.
% is scaled to controls: 0 for no effect and ±100 for the full control effect.

The first test is described as follows: cAMP Responsive Elements (CRE) small molecule antagonists, cell-based qHTS assay: qHTS cell viability counter screen (AID 2060913). Also: nearly all actives have a fitted effect of over 40% in size. The note with it: CRE-bla HEK293T viability, CellTiter-Glo luminescence, 5 h; series mostly up to 92.4 µM; viability change, negative = cytotoxic: at the top concentration. The essentials: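 Cytotoxicity counter screen multiplexed with the CRE-bla antagonist read: HEK293T cells in DMEM with dialyzed FBS and 25 mM HEPES were treated 3 hrs under 0.25 uM final NKH477, then viability measured by CellTiter-Glo luminescence.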
Background: Quantitative high-throughput screening tests each substance at several concentrations.
For `Oc1ccccc1Cc1ccccc1O`, the “viability change, negative = cytotoxic” value is 0.495%. For `CCC(C)OC(C)CC` (configuration not stated), the “viability change, negative = cytotoxic” value was -1.86%. For `CC(C)C(=O)O`, the “viability change, negative = cytotoxic” value was -6.53%. Consider `c1ccc2ncccc2c1`, for which the Potency entry was “inactive”.

For the molecule `COc1cc([C@@H]2c3cc4c(cc3[C@@H](O[C@@H]3O[C@@H]5CO[C@@H](C)O[C@H]5[C@H](O)[C@H]3O)[C@H]3COC(=O)[C@H]23)OCO4)cc(OC)c1O`, the “viability change, negative = cytotoxic” value is 0.199%.

Turning to `CCCCCCc1ccc(N)cc1`, the “viability change, negative = cytotoxic” value is -7.19%. As for `C/C(Cl)=C/CCl`, the “viability change, negative = cytotoxic” value was 6.14%. For the molecule `CCOC(=O)COc1ccc(C)cc1`, the “viability change, negative = cytotoxic” value was -2.49%. As to `OC[C@H]1O[C@@H](O[C@@H]2[C@@H](CO)O[C@](O)(CO)[C@H]2O)[C@H](O)[C@@H](O)[C@H]1O`, the “viability change, negative = cytotoxic” value was -3.62% [at 42.5 µM]. Consider `CCCCOCCCC`, for which the “viability change, negative = cytotoxic” value was 6.52%. Regarding `C=Cc1ccc(C(C)(C)C)cc1`, the “viability change, negative = cytotoxic” value was 2.04%. Consider `Nc1ccc(C(=O)N2CC3CC(CN(Cc4ccccc4)C3)C2)cc1`, for which the “viability change, negative = cytotoxic” value was -0.316% [at 42.5 µM].

The next test in a line: cAMP Responsive Elements (CRE) small molecule agonists, cell-based qHTS assay: qHTS cell viability counter screen (AID 2060914). Also: nearly all actives have a fitted effect of over 50% in size. The following applies: CRE-bla HEK293T viability, CellTiter-Glo luminescence, 5 h; series mostly up to 92.4 µM; activity change, negative = cytotoxicity: at the top concentration. The essentials: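 In the same wells as the reporter read, viability of CRE-bla HEK 293T cells was quantified by CellTiter-Glo luminescence after a 3 h compound exposure.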
In the case of `Cc1cc(CC(=O)O)c(C)n1-c1ccc(Cl)cc1`, the “activity change, negative = cytotoxicity” value was 8.75% [at 42.5 µM].

`CCCCCCCCCC(=O)OC`: the Potency result was “inactive”.

Turning to `COc1ccccc1N1CCN(CC(O)COc2cccc3ccccc23)CC1` (configuration not stated), the “activity change, negative = cytotoxicity” value was -0.197% [at 42.5 µM]. Consider `CC(=O)Nc1ccc(C)c(Cl)c1`, for which the “activity change, negative = cytotoxicity” value was -2.66%. As for `CCCCOCCOCCOCc1cc2c(cc1CCC)OCO2`, the “activity change, negative = cytotoxicity” value was -13.4% [at 42.5 µM]. The same measure, in the same setting: for `c1ccc(-c2nn[nH]n2)cc1` the value was 5.56%; for `C=C(C)C(=O)OCC`, 10.3%. `CC(C)(CCl)c1ccccc1`: the “activity change, negative = cytotoxicity” value is -9.38%.

Turning to `COC(=O)c1ccc(OC)cc1`, the “activity change, negative = cytotoxicity” value is -1.83%. Regarding `Cc1ccc(N=Nc2c(O)ccc3ccccc23)c(C)c1`, the “activity change, negative = cytotoxicity” value is 0.205% [at 42.5 µM]. In the case of `CCCCCCCCCCCC[N+](C)(C)CCCCCCCCCCCC`, the “activity change, negative = cytotoxicity” value is 0.495%. Regarding `CCCCOCC(C)OCC(C)O` (configuration not stated), the “activity change, negative = cytotoxicity” value was -8.25%. In the case of `C=CCCCCCCCC`, the “activity change, negative = cytotoxicity” value was 0.352%. As to `OC(CCCN1CCCCC1)(c1ccccc1)c1ccccc1`, the “activity change, negative = cytotoxicity” value is -1.03% [at 42.5 µM]. The same measure, in the same setting: as for `Cc1ccnc(NS(=O)(=O)c2ccc(N)cc2)n1`, the figure is 7% [at 42.5 µM]; as for `CCN1CCc2nc(N)oc2CC1`, 4.92% [at 42.5 µM]. On to `CC(C)CC(C)CC(O)CC(C)C` (configuration not stated), for which the Potency entry is “inactive”.

Consider `Cc1ccc(Cl)cc1`, for which the Potency entry was “inactive”. For the molecule `O=c1oc2c(O)c(O)cc3c(=O)oc4c(O)c(O)cc1c4c23`, the activity change, negative = cytotoxicity is -1.77% [at 18.9 µM]. For `CCCCC(CC)COCCCN` (configuration not stated), the “activity change, negative = cytotoxicity” value is -11.8%. Regarding `O=C(O)CNC(=O)c1ccccc1`, the “activity change, negative = cytotoxicity” value is 13.7% [at 42.5 µM].

As to `Cc1nc2ccc(Cl)cc2[nH]1`, the “activity change, negative = cytotoxicity” value was 0.97%. Still for that read-out and setting: as for `CCCCCCCCCCCCC1CO1` (configuration not stated), the figure is 2.95%.

With `Cc1ccc(N)c([N+](=O)[O-])c1`, the Potency result is “inactive”.

For the molecule `CC/C(=C\C(=N/O)C(N)=O)C(C)[N+](=O)[O-]` (configuration not stated), the “activity change, negative = cytotoxicity” value was -2.73%. `Cc1cncc(C)c1`: the “activity change, negative = cytotoxicity” value was 1.72%. Take `CCCCCCCCCCCCCC`: the “activity change, negative = cytotoxicity” value is -1.98%. Consider `C[N+]1(C)CCCC(OC(=O)C(O)(c2ccccc2)c2ccccc2)C1` (configuration not stated), for which the “activity change, negative = cytotoxicity” value is 6.36% [at 42.5 µM]. Still for that read-out and setting: as for `Oc1ccccc1Cc1ccccc1O`, the figure is -1.89%; as for `CCC(C)OC(C)CC` (configuration not stated), -0.477%. The same measure, in the same setting: for `CC(C)C(=O)O` the value was -4.85%; for `c1ccc2ncccc2c1`, -2.39%; for `COc1cc([C@@H]2c3cc4c(cc3[C@@H](O[C@@H]3O[C@@H]5CO[C@@H](C)O[C@H]5[C@H](O)[C@H]3O)[C@H]3COC(=O)[C@H]23)OCO4)cc(OC)c1O`, 1.53%.

In the case of `CCCCCCc1ccc(N)cc1`, the “activity change, negative = cytotoxicity” value was -12.4%.

Turning to `C/C(Cl)=C/CCl`, the “activity change, negative = cytotoxicity” value was -3.74%. As for `CCOC(=O)COc1ccc(C)cc1`, the “activity change, negative = cytotoxicity” value is -1.07%.

Turning to `OC[C@H]1O[C@@H](O[C@@H]2[C@@H](CO)O[C@](O)(CO)[C@H]2O)[C@H](O)[C@@H](O)[C@H]1O`, the “activity change, negative = cytotoxicity” value is -1.95% [at 42.5 µM]. For `CCCCOCCCC`, the “activity change, negative = cytotoxicity” value was 0.145%. For the molecule `C=Cc1ccc(C(C)(C)C)cc1`, the “activity change, negative = cytotoxicity” value was 0.745%.

As for `Nc1ccc(C(=O)N2CC3CC(CN(Cc4ccccc4)C3)C2)cc1`, the “activity change, negative = cytotoxicity” value is 1.41% [at 42.5 µM].
